Reference: PubChem BioAssay AID2284350 (EPA ToxCast)
Records with an inconclusive call do not appear. Calls of active or inactive are those of the source. How the source made its calls: active means hit-call score of the fitted dose curve at least 0.9, where 1 is the maximum; inconclusive means response in the unintended direction; inactive means score below 0.9.

Tested on: zebrafish Peroxisome Proliferator-activated Receptor alpha (PPARa), gene 563298
Assay: ATG_zfPPARa_EcoTox2: Attagene TRANS-FACTORIAL EcoTox-2 HepG2 Assay for zebrafish Peroxisome Proliferator-activated Receptor alpha (PPARa)
Protocol: ATG_EcoTox2 is a cell-based, multiplexed assay created by modifying the existing Attagene TRANS-FACTORIAL system to include a panel of nuclear receptors from some or all the following species: human (Homo sapiens), african clawed frog (Xenopus laevis), rainbow trout (Oncorhynchus mykiss), japanese medaka (Oryzias latipes), and zebrafish (Danio rerio). The ECOTOX2-FACTORIAL format uses HepG2, a human liver cell line, with measurements taken at 24 hours after chemical dosing in a 24-well plate. ATG_zfPPARa_EcoTox2 is one of 29 assay components calculated in the ATG_EcoTox2 assay. It is designed to make measurements of mRNA induction, a form of inducible reporter, as detected with fluorescence intensity signals by Reverse transcription polymerase chain reaction (RT-PCR) and Capillary electrophoresis technology.The assay endpoint ATG_zfPPARa_EcoTox2 was analyzed in the positive analysis fitting direction relative to DMSO as the negative control and baseline of activity. Using a type of inducible reporter, measures of mRNA for gain-of-signal activity can be used to understand the reporter gene at the transcription factor-level as they relate to the gene PPARa. Furthermore, this assay endpoint can be referred to as a primary readout, because this assay has produced multiple assay endpoints where this one serves a reporter gene function. To generalize the intended target to other relatable targets, this assay endpoint is annotated to the nuclear receptor intended target family, where the subfamily is non-steroidal.
Human liver HepG2 cells are transiently transfected with multiple reporter transcription units (MRTUs) in 6-well plates using FuGene 6 reagent (Roche; 3 ml FuGene/1 mg DNA). The MRTU constructs are regulated by a cis-regulating element (promoter). Each RTU expresses a GAL4-UAS that regulates the transcription of a nearby target reporter gene sequence. A major difference between the CIS and TRANS system is that in CIS activities of endogenous TFs are measured, whereas the TRANS assay evaluates changes in activities of exogenous, chimeric NR-Gal4 proteins. […] At the end of 24 hour incubation, total RNA was isolated using TriZol reagent (Invitrogen). The isolated RNA is then reverse-transcribed using oligo(dT) primer and Mo-MLV reverse transcriptase (Invitrogen) with DNAse I (Ambion) treatment for 30 min. The one-tenth of the produced cDNA was amplified by PCR using Taq DNA polymerase (Invitrogen) and two reporter sequence-specific primers. The PCR products were fluorescently labeled by primer extension with 6-arboxyfluorescein (6-FAM) 5'-labeled reporter sequence-specific primer (2 min at 95 C, 20 s at 68 C and 10 min at 72 C) and these products were digested with 5U of HpaI (New England Biolabs) for 2h at 37 C. The fragments were purified using Qiaquick PCR columns (Qiagen), analyzed on an ABI 3130xL genetic analyzer (Applied Biosystems) with peak positions identified by using a set of X-rhodamine (ROX)-labeled MapMarker1000 molecular weight standards (BioVentures). The raw capillary electrophoresis data was processed using Attagraph software (Attagene).

Structure (SMILES) | outcome | AC50
CC(C)OC(=O)C(C)(C)Oc1ccc(C(=O)c2ccc(Cl)cc2)cc1 | inactive | –
CC(C)(Oc1ccc(CCNC(=O)c2ccc(Cl)cc2)cc1)C(=O)O | – | 21.6 µM (active)
CC(C)(Oc1ccc(C2CC2(Cl)Cl)cc1)C(=O)O (configuration not stated) | – | 71.9 µM (active)
Cc1cccc(Nc2cc(Cl)nc(SCC(=O)O)n2)c1C | – | 8.62 µM (active)
CC(c1cc2ccccc2s1)N(O)C(N)=O (configuration not stated) | inactive | –
CN(CCOc1ccc(CC2SC(=O)NC2=O)cc1)c1ccccn1 (configuration not stated) | inactive | –
Cc1nc(-c2ccc(C(F)(F)F)cc2)sc1C(=O)NCc1ccc(OC(C)(C)C(=O)O)cc1 | – | 0.0769 µM (active)
C[C@@H]1C[C@H]2[C@@H]3CCC4=CC(=O)C=C[C@]4(C)[C@@]3(F)[C@@H](O)C[C@]2(C)[C@@]1(O)C(=O)COP(=O)(O)O | inactive | –
C=C(c1ccc(C(=O)O)cc1)c1cc2c(cc1C)C(C)(C)CCC2(C)C | inactive | –
Cc1ccc(C)c(OCCCC(C)(C)C(=O)O)c1 | – | 73.6 µM (active)
CC(C)(Oc1ccc(Cl)cc1)C(=O)O | inactive | –
Cc1c(C)c2c(c(C)c1O)CCC(C)(COc1ccc(CC3SC(=O)NC3=O)cc1)O2 (configuration not stated) | inactive | –
